According to PubChem BioAssay AID504937 (National Center for Advancing Translational Sciences (NCATS), 2011):
Screen size: about 340,000 compounds; about 20 (0.006%) were called active. Calls follow the shape of the dose curve; as a rule, active = well fitted inhibition curve with a large enough effect; inconclusive = small, poorly fitted or top-dose-only effect; inactive = no such curve, though single readings can be large or run the other way. Only a selection was taken, and actives are over-represented in it overall.

The compounds below were run against Sphingomyelin phosphodiesterase (Homo sapiens) (UniProt P17405) (assay: Inhibitors of Secretory Acid Sphingomyelinase (S-ASM): qHTS). Conditions: placental ASM, HMU-PC fluorogenic substrate, 60 min; series mostly up to 57.5 µM; activity change, negative = inhibition: at the top concentration.
Description: Atherosclerosis is the underlying process for cardiovascular disease and thus is a major contributor to disease burden in the population. […] Thus, selective small molecule inhibitors of S-ASM should block LDL modification and reduce aortic LDL retention and may serve as new agents for the treatment of atherosclerosis. In a collaboration between National Heart, Lung, and Blood Institute and the NCGC a high-throughput amenable screen was developed to identify potent and selective small molecule inhibitors of S-ASM. This enzymatic, fluorescent screen uses an ASM enzyme preparation derived from human placenta and was tested against the NIH Molecular Libraries Small Molecule Repository (MLSMR). NIH Chemical Genomics Center [NCGC] NIH Molecular Libraries Probe Centers Network [MLPCN] MLPCN Grant: MH093173-01 Assay Submitter (PI): Alan Remaley, National Heart, Lung, and Blood Institute and Wei Zhen, NIH Chemical Genomics Center
Two microliters of ASM enzyme (1:150 dilution from stock) are dispensed in 1536-well plate. 23 nL of compound and control are pinned into assay plate using the Kalypsys pintool. The plates are then incubated for 10 minutes at ambient room temperature. Then, 2 uL of the flurogenic substrate, HMU-PC0, (9 uM final) are added to the plate. An incubation for 60 minutes takes place at 37 masculineC. After that, 4 uL of stop solution is added to raise the pH to 10 to end the kinetic reaction. Plate is read on ViewLux, with detection set at Ex = 386 (10) nm and Em = 447 (10) nm.

Chain of Sphingomyelin phosphodiesterase (Homo sapiens) (P17405 47-631 limits assumed): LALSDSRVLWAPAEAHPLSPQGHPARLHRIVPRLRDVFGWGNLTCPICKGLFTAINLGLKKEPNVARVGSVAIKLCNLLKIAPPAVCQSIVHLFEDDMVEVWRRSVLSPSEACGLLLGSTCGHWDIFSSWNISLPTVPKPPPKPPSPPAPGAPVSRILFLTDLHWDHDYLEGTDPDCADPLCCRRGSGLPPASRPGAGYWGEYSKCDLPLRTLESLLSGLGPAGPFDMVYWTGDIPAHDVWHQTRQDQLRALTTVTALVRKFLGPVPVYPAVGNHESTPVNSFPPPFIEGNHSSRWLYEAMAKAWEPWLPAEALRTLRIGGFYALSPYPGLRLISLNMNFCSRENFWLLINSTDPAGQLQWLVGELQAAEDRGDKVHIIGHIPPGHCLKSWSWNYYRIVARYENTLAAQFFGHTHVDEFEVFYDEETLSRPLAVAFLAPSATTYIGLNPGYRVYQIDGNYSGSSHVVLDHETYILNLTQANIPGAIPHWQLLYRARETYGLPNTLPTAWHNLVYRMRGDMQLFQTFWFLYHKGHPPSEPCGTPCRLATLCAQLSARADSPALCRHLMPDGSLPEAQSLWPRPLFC

Activity change, negative = inhibition, inactive:
O=C(CSc1nnnn1-c1ccc(O)cc1)c1ccc(F)cc1 0.0285%, O=C(Cn1cc(/C=N/NC(=O)c2cccc(C(F)(F)F)c2)c2ccccc21)Nc1ccc(F)cc1 2.03%, NS(=O)(=O)c1ccc(NC(=S)NNC(=O)c2cccs2)cc1 1.24%, O=C(Nc1cccc(S(=O)(=O)NC2=NCCC2)c1)C1CCCCC1 4.29%, CC(C(=O)NC1CCCC1)N(c1ccc(Oc2ccccc2)cc1)S(C)(=O)=O (stereo unspecified) 4.2%, COC(=O)c1ccc(Nc2ncnc3sccc23)cc1 1.35%, COC(=O)c1c(C)oc(C)c1S(=O)(=O)NCc1ccc(Cl)cc1 0.138%, Nc1cccc2c1C(=O)N(Cc1nnc(-c3ccccc3Br)o1)C2=O 340%, Cc1c(Cl)cccc1NC(=O)Nc1ccc(C(=O)N2CCCC2)cc1 -1.21%, O=C(CCN1C(=O)[C@@H]2Cc3ccccc3CN2C1=O)NCc1ccccc1 2.58%, CCOc1ccc(N2C(=O)Nc3ccccc3C2(O)C(=O)NCc2ccco2)cc1 (stereo unspecified) 0.0783%, Cc1oc(C)c(C(=O)NCCCC(=O)O)c1C(=O)NCCCC(=O)O 3.69%, O=C(CCN1C(=O)COc2ccccc21)NCCCN1CCN(c2ccc(F)cc2)CC1 2.7%, CC1(C)CC(=O)C=C(NCCN2CCNCC2)C1 3.44%, CCN(CC)S(=O)(=O)c1ccc(N2CC(C(=O)NCc3cccnc3)CC2=O)cc1 (stereo unspecified) 2.74%, N#C[C@]1(S(=O)(=O)c2ccccc2)C[C@@H]2ON=C(c3cccc(Br)c3)[C@@H]2C1 0.801%, Cc1nn(Cc2ccc(C(=O)N3N=C(C(F)F)CC3(O)C(F)F)cc2)c(C)c1[N+](=O)[O-] (stereo unspecified) -1.95%, Cc1cccc(NC(=O)Cn2cc(C(=O)c3ccco3)c3ccccc32)c1 -9.25%, CCOc1ccc(NC(=O)CN(C)CC(=O)Nc2cccc(Cl)c2C)cc1OCC -1.93%, COC(=O)c1ccccc1NC(=O)CSc1nc2c(c(=O)[nH]1)CCC2 -0.0256%, Brc1c(CSc2nncc3ccccc23)nc2ccccn12 1.36%, CC(=O)N1CCc2ccc(N)cc21 3.14%, CC(=O)OCC1(O)CC23CCC4c5ccoc5CCC4(C)C2CCC1C3 (stereo unspecified) -4.39%, O=C(COC(=O)c1ccc(F)c(S(=O)(=O)N2CCOCC2)c1)NCc1ccc2c(c1)OCO2 1.81%, COc1ccccc1N1CCC(N2CCN(CC(C)(C)C)C(CCO)C2)CC1 (stereo unspecified) 3.32%, COc1ccc(SCCN2CCN(CC(C)C)CCC2=O)cc1 -3.87%, Cc1cccc(OC(C)C(=O)N2CCc3ccccc3C2)c1 (stereo unspecified) 4.94%, O=C(NCCCN1CCCC1=O)c1cccc(S(=O)(=O)NCc2ccccc2)c1 -0.664%, Cc1ccc(S(=O)(=O)c2c[nH]c3ccc(C)cc3c2=O)cc1 4.26%, COc1cc2c(cc1OC)C(Cc1cc(OC)c(OC)cc1[N+](=O)[O-])=NCC2 -9.32%, CN(C)CCCNC(=O)c1cc(C(=O)Cc2ccc(Cl)cc2)c[nH]1 -1.05%, CCC(C)N1C(=O)S/C(=C/c2ccc(Sc3nc4ccccc4[nH]3)o2)C1=O (stereo unspecified) 1.34%, CC1CN(S(=O)(=O)c2ccccc2)C(C)CN1S(=O)(=O)c1ccccc1 (stereo unspecified) 0.844%, COCC(=O)N(C)[C@H]1C[C@H]2c3cc(Oc4ccccc4C)ccc3CCN2C(=O)[C@H]1[C@H](C)O 6.99%, COC(=O)c1sccc1-n1cccc1C(=O)C(=O)N1CCCCC1 -6.14%, O=C(NCc1ccncc1)C1CCCN(S(=O)(=O)c2ccc(Br)cc2)C1 (stereo unspecified) 4.64%, Cn1nc(C(F)(F)F)c2cc(NC(=O)OCC(C)(C)C)sc21 -4.28%, COC(=O)c1c(C(=O)OC)c2n(c1C)CCS2 2.14%, Cc1ccc(N(C(=O)CNC(=O)c2ccco2)C(C(=O)NC2CCCC2)c2ccncc2)cc1 (stereo unspecified) -4.07%, Cc1cccc(NC(=S)N(CCN(C)C)C(C)c2ccco2)c1 (stereo unspecified) 3.18%, O=C(NCC(=O)N(CC1CCCO1)C(C(=O)NC1CCCCC1)c1ccccc1)c1ccco1 (stereo unspecified) -1.66%, O=C(CCNC(=O)c1ccc([N+](=O)[O-])cc1)Nc1ccccc1N1CCOCC1 5.76%, COc1ccccc1C(=O)C(O)c1ccccc1OC (stereo unspecified) 2.43%, CN(C(=O)c1ccccc1)c1nccnc1C#N 7.06%, Cc1cccc(C(=O)O)c1[N+](=O)[O-] -0.0655%, O=S1(=O)CCN2C(=N1)SC1=C2CCN(Cc2ccccc2)C1 1.51%, Cc1c(NC(=O)CN(C)CC(=O)Nc2ccc(F)c(F)c2F)c(=O)n(-c2ccccc2)n1C 0.31%, O=C(COc1ccc(F)cc1Br)NCC1COc2ccccc2O1 (stereo unspecified) 2.18%, O=C(c1ccc(F)cc1)N1CCC(C(=O)N2CCN(S(=O)(=O)c3ccccc3Br)CC2)CC1 2.48%, O=C1CC[C@@H]2CC3(C[C@@H]4CCN1[C@H]24)Nc1cc([N+](=O)[O-])ccc1NC3=NC1CCCCC1 (stereo partly specified) -13.9%, COc1ccc(CN2CCOC2=O)cc1OC -0.898%
